Source: the supplement of paper PMC8047044

Tested on: Neuro-2a
Assay: neurite formation score, plate-normalized to DMSO control mean 5.04 (score (0-8 scale)); higher = more or longer neurites
Settings: 0.1 µM
Method: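 Neuro-2a mouse neuroblastoma cells in PLL-coated 96-well plates were pre-treated for 1 h in DMEM(+) with each kinase inhibitor at 0.1 µM, then switched to serum-free DMEM(-) with inhibitor to induce neurite outgrowth and fixed about 2-3 h later. Three blinded observers scored neurite formation from 0 (no neurites) to 8 (long neurites on almost all cells).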

Question: `CCN1CCN(C(=O)Cc2ccc(Nc3ncc(F)c(Nc4ccc(C(=O)Nc5ccccc5Cl)cc4)n3)cc2)CC1` [Aurora A Inhibitor I] was tested. Which neurite formation score did it give?
Answer: 4.92

Question: With `CC(C)(C)c1cc(C=C(C#N)C#N)cc(C(C)(C)C)c1O` [Tyrphostin 9] as the compound, how does the neurite formation score read?
Answer: 4.92

Question: Which neurite formation score does the source give for `COC[C@H]1OC(=O)c2coc3c2[C@@]1(C)C1=C(C3=O)[C@@H]2CCC(=O)[C@@]2(C)C[C@H]1OC(C)=O` [Wortmannin] here?
Answer: 4.58

Question: `CC(C)(C)c1cc(C=C(C#N)C#N)cc(Br)c1O` was tested. Which neurite formation score did it give?
Answer: 5.04

Question: Which neurite formation score does the source give for `COc1cc([C@@H]2c3cc4c(cc3[C@H](O)[C@H]3COC(=O)[C@@H]23)OCO4)cc(OC)c1OC` here?
Answer: 2.38

Question: For `N#CC(C#N)=Cc1ccc(O)c(O)c1`, which neurite formation score is on record?
Answer: 5.38

Question: How did the neurite formation score turn out when `COc1ccc(N(C(=O)Oc2c(C)cccc2C)c2ccnc(Nc3ccc(N4CCN(C)CC4)cc3)n2)c(OC)c1` was run?
Answer: 5.08

Question: For `Cc1ccccc1-n1c(Cn2cnc3c(N)ncnc32)nc2cccc(C)c2c1=O`, which neurite formation score is on record?
Answer: 4.75

Question: How did the neurite formation score turn out when `O=c1[nH]c2ccccc2n1C1CCN(Cc2ccc(-c3[nH]c4cc5ncnc5cc4nc3-c3ccccc3)cc2)CC1` [AKT inhibitor VIII] was run?
Answer: 3.38

Question: `COc1ccc2c(c[n+](C)c3c4cc5c(cc4ccc23)OCO5)c1OC` [Chelerythrine Chloride] was tested. Which neurite formation score did it give?
Answer: 4.04

Question: Which neurite formation score does the source give for `Cn1cc(C2=C(c3cn(C4CCN(Cc5ccccn5)CC4)c4ccccc34)C(=O)NC2=O)c2ccccc21` here?
Answer: 2.38

Question: Which neurite formation score does the source give for `O=c1[nH]c2ccc(Cl)cc2c(N[C@@H]2CN3CCC2CC3)c1-c1nc2ccccc2[nH]1` here?
Answer: 4.92
